Shown are actives, neighbours in structure and some others; about 7.9% of the full set was active somewhere.
HT1080NT lethal = kills 2HG-producing HT-1080-NT fibrosarcoma cells | actives 1.6% (n = 360,000) | AID 686970 | Potency, µM (doses to about 46.1 µM), usual class: cytotoxic | HT-1080-NT fibrosarcoma viability, CellTiter-Glo ATP luminescence, 48 h;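 also: NT is the 2HG producing partner of a matched IDH1 knockdown line; nearly all actives have a fitted effect of over 55% in size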
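Compounds were tested in concentration-response format on HT-1080-NT cells for 48 hours at 37 degrees C. Cell viability came from CellTiter-Glo luminescence; curves were classified by r2, response magnitude and activity.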
KB-V1 cytotox = kills drug-selected multidrug resistant KB-V1 cells. KB-V1 MDR cells viability, CellTiter-Glo, 72 h. Potency, µM (titrated, usually from 46.1 µM), actives largely listed as cytotoxic. actives 3.4% (n = 400,000). AID 1347076; also: nearly all actives have a fitted effect of over 60% in size
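In this primary screen, KB-V1 cells overexpressing P-gp are incubated with library compounds (lowest to highest concentration) for 72 h at 37 degrees C before a luminescent ATP viability read.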
SW480 rerep = induces DNA re-replication in SW480 colon adenocarcinoma cells; Potency, µM (titrated, usually from 46.1 µM), usual class: activators; actives 1.8% (n = 340,000); SW480 DNA re-replication, Hoechst DNA content imaging, 48 h; also: nearly all actives have a fitted effect of over 55% in size
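Compounds, transferred as 23 nL by pin tool, were incubated with cells for 48 hr; DNA content per nucleus was then quantified by Hoechst staining and fluorescence plate imaging.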
HT1080 IDH1KD tx = toxicity to HT-1080 IDH1 knockdown cells (counter line); HT-1080 IDH1 knockdown viability, ATP luminescence, 48 h; Potency, µM (top dose mostly 46.1 µM), actives largely listed as cytotoxic; actives 2% (n = 360,000); AID 686971
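CellTiter-Glo luminescence after 48 h compound exposure at 37 degrees C of IDH1-knockdown HT-1080 cells in 5% FBS RPMI. %Activity scaled between DMSO wells and cell-free media wells, with curves fitted and assigned curve classes.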
MCF10A rerep = inducers of DNA re-replication in MCF 10A breast cells; MCF 10A DNA re-replication, Hoechst nuclear intensity, 48 h; Potency, µM (highest dose often 46.1 µM), actives largely listed as activators; AID 624296; actives 2.9% (n = 350,000); also: nearly all actives have a fitted effect of over 50% in size
KB-3-1 cytotox = kills parental KB-3-1 adenocarcinoma cells; KB-3-1 viability, CellTiter-Glo ATP luminescence, 72 h; Potency, µM (series often up to 46.1 µM), hits mostly cytotoxic; actives 1.4% (n = 400,000); also: nearly all actives have a fitted effect of over 60% in size
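Cytotoxicity measured as CellTiter-Glo luminescence after 72 h at 37 C. Compound titrations were pinned onto drug-naive KB-3-1 parental adenocarcinoma cells grown in DMEM with 10% FBS, and normalized data fitted to concentration-response curves.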
Numbers stand for hits; 0 = inactive; ? = inconclusive; - = no result given. Calls follow the shape of the dose curve; as a rule, active = well fitted curve in the direction sought with a large enough effect; inconclusive = small, poorly fitted or top-dose-only effect, or another doubt; inactive = no such curve, though single readings can be large; an effect the other way counts as inactive or inconclusive.

SMILES | HT1080NT lethal | KB-V1 cytotox | SW480 rerep | HT1080 IDH1KD tx | MCF10A rerep | KB-3-1 cytotox
CCS(=O)(=O)NCCc1cc2cc(C)c(C)cc2[nH]c1=O | 0 | 0 | 0 | 0 | 0 | 0
CC(C)n1c(O)c(N=Nc2ccc(Cl)nn2)c2ccccc21 | 0 | 11.6µM | 0 | 0 | 0 | 0
COC(=O)[C@@]1(C)[C@H]2C(=O)N(C)C(=O)[C@H]2[C@H]2CN=C(SCc3ccc(Cl)cc3)N21 | 0 | 0 | 0 | 0 | 0 | 0
O=C1C(Cl)=C(NCCCN2CCOCC2)C(=O)c2ccccc21 | 0 | ? | ? | ? | ? | 0
CCc1ccc(-c2nc(CN3CCC(C(=O)NCCN(CC)c4ccccc4)CC3)c(C)o2)cc1 | 0 | 4.61µM | ? | 0 | ? | 0
O=C(CNC(=O)c1ccccc1)OCCCOC(=O)CNC(=O)c1ccccc1 | 0 | 0 | 0 | 0 | 0 | 0
CC1Cc2ccccc2N1C(=O)CSc1nnc(Cn2nnc3ccccc32)n1C (configuration not stated) | 0 | 18.4µM | 0 | 0 | 0 | 0
COc1ccc(C(=O)N2CCOCC2c2cc(C(=O)NCc3ccccc3)no2)cc1 (configuration not stated) | 0 | ? | - | 0 | - | 0
Cc1ccc(C)c(Cn2c(=O)n(CCCC(=O)NCc3ccco3)c(=O)c3sccc32)c1 | ? | ? | ? | 9.2µM | 13µM | 5.8µM
Cc1ccccc1Cn1c(=N)n(CC(=O)c2ccc([N+](=O)[O-])cc2)c2ccccc21 | 0 | 18µM | 0 | 0 | ? | ?
CCCc1cc(C(=O)Cc2ccc(F)cc2)c(O)cc1O | 23µM | 0 | 0 | 21µM | ? | 0
CN(C)C1(CNC(=O)c2cccc(S(=O)(=O)NCc3ccccc3)c2)CCCCC1 | 0 | 0 | 0 | ? | 0 | 0
CSc1ccccc1OCc1cc(C(=O)NCCn2nc(C)cc2C)no1 | 0 | 0 | 0 | 0 | 0 | 0
Cc1noc(C)c1CSc1ccc2ccccc2n1 | 0 | 21µM | 0 | 0 | ? | 0
O=C(Cn1cc(S(=O)(=O)N2CCCC2)c(S(=O)(=O)N2CCCC2)c1)Nc1ccccc1 | - | 0 | - | - | - | ?
CCOC(=O)c1ccc(NC(=O)c2c(C)nn(-c3ccc(F)cc3)c2-n2cccc2)cc1 | - | 0 | - | - | - | 0
Cc1ccc2onc(CC(=O)N3CCN(c4ccc(F)cc4)CC3)c2c1 | - | ? | - | - | - | 0
COc1ccc(-c2oc3cc(O)c(OC)c(O)c3c(=O)c2OC)cc1 | ? | ? | ? | 21µM | 5.2µM | ?
CCCN(C(=O)c1cc2c(Cl)nc3ccccc3c2s1)c1cccc(C)c1 | - | 0 | - | - | - | 0
Cc1cccn2c(=O)c3cc(C(=O)NCCN4CCOCC4)c(=N)n(CCN4CCOCC4)c3nc12 | 0 | ? | 26µM | 0 | 12µM | 0
N#CCCn1cc(/C=N/O)c(-c2ccc(-c3ccccc3)cc2)n1 | ? | 0 | ? | ? | 13µM | ?
Cc1ccc(NC(=O)CN2C(=O)S/C(=C/c3ccc(-c4cc(C(=O)O)ccc4C)o3)C2=O)cc1C | 0 | 0 | ? | 0 | 5.8µM | 0
Cc1ccc(N(CC2CO2)S(=O)(=O)c2ccc(C)cc2)cc1 (configuration not stated) | 0 | 0 | 0 | 0 | 0 | 0
CNc1nc(N)c([N+](=O)[O-])c(Nc2ccccc2OC)n1 | 0 | ? | 0 | 0 | 0 | 0
CCC1CCCCN1CCCNC(=O)C1CCN(Cc2nc(-c3ccc(Cl)cc3)oc2C)CC1 (configuration not stated) | 18µM | 0 | 0 | ? | ? | ?
CC(C)(C)c1ccc(C(=O)CC(Sc2ccc(Cl)cc2)C(=O)O)cc1 (configuration not stated) | 12µM | ? | ? | 15µM | 23µM | ?
CN(Cc1ccccc1)C(=O)c1ccccc1NC(=O)c1ccccc1 | 0 | 23.1µM | 0 | 0 | 0 | 0
O=c1oc2c(CN3CCN(CCO)CC3)c(O)ccc2cc1-c1ccccn1 | 0 | ? | 6.5µM | 0 | 8.2µM | 0

Bioassay records as filed in PubChem BioAssay.
